Compound activity (PubChem)
D2 antag: antagonizes the human D2 dopamine receptor; P14416; HEK293 TREx D2 cells, calcium flux, dopamine EC80; inhibition, % at 10 µM; 340,000 tested, 2% active; in the data active means inhibition above about 30%; inactive means below that, where a call was filed; further: 0% is about no effect
Target sequence (P14416 whole entry, looked up): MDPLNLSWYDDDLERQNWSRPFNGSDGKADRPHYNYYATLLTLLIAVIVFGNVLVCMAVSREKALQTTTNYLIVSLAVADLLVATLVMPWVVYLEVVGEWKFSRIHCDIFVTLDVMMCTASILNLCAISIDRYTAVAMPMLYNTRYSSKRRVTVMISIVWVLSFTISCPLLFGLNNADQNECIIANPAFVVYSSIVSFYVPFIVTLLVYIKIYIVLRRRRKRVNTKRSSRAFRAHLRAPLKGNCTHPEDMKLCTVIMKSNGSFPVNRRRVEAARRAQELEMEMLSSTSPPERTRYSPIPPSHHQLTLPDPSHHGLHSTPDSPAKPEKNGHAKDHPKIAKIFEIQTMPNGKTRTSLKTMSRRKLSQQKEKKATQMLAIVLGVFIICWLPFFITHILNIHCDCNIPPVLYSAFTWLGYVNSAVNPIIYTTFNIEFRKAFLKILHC
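Inhibition of EC80 dopamine-driven calcium flux, recorded kinetically, defines activity here; cells are a tetracycline-induced HEK293 T-REx line expressing force-coupled D2.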
D2 ag-1: agonists of human D2 dopamine receptor (beta-arrestin) | P14416 | DiscoveRx PathHunter D2 beta-arrestin, luminescence, 90 min; 100% = 57 uM dopamine signal | activation, % (test concentration not listed) | 360,000 tested, 0.084% active | AID 624465; in the data active means activation above about 40%; inconclusive means between about 15% and that limit
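Agonist mode: compounds alone added to overnight-plated D2 PathHunter cells for 90 min at 37 C, with 57 uM final dopamine (EC100) defining full response. Beta-arrestin recruitment detected by chemiluminescent reagent, read after 1 h at ambient temperature.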
D2 ag-2: D2 dopamine receptor (human) agonism. P14416. HEK293 T-REx D2 cells, calcium flux agonist mode. activation, % at 2 µM. 340,000 tested, 0.53% active. AID 485358;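 active means activation over 3 SD above normal in the single-dose calcium agonist read, cut at about 30% in these data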; further: 0% is about no effect
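Tetracycline-induced HEK293 T-REx cells with force-coupled D2 receptor, plated overnight at 30 C, loaded with no-wash calcium dye. After a 10 s baseline, compound was pin-added and calcium flux read kinetically for 180 s; calcium rises flagged agonists.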
D2 PAM-1: positive allosteric modulators of human D2 dopamine receptor; 340,000 tested, 0.34% active; HEK293 T-REx D2, calcium flux, EC20 dopamine potentiation; AID 485347; potentiation, % at 10 µM;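 active means potentiation over 3 SD above the plate norm, cut at about 30% in these data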; further: 0% is about no effect
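Tetracycline-induced HEK293 T-REx cells force-coupled to calcium signalling expressed D2; compounds were pin-added after a 10 s baseline, read kinetically 180 s, then an EC20 dopamine challenge followed with a further 180 s calcium read.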
D2 PAM-2: human D2 receptor positive allosteric modulation | P14416 | DiscoveRx D2 beta-arrestin cells, luminescence, 90 min; 100% = 57 uM dopamine signal | potentiation, % (no concentration beside the values) | 360,000 tested, 0.23% active | AID 624464; in the data active means potentiation above about 50%; inconclusive means mostly about 30% to 49%
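PathHunter beta-arrestin assay in DiscoveRx D2 cells. Compounds were added with an EC20 of dopamine (50 nM final) for 90 min at 37 deg C. Luminescence was read 1 h after detection reagent, with 57 uM dopamine as the EC100 control.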
* = called active by the depositor; ? = inconclusive; / = not tested or not shown. Hits are enriched below; roughly 2.4% of the tested compounds scored in any of these assays.

SMILES	D2 antag	D2 ag-1	D2 ag-2	D2 PAM-1	D2 PAM-2
COc1ccccc1C(=O)Nc1ccccc1C(=O)N1C(C)CCCC1C (centres undefined)	48*	-3	-1	-2	-6
CCOC(=O)C1CCCN(C(=O)CCS(=O)(=O)c2cc3c(cc2Cl)NC(=O)CO3)C1 (centres undefined)	/	/	1	/	/
Cc1ccc(/C=[N+](\[O-])c2ccc(N(C)C)cc2)c2nsnc12	48*	3	9	-4	8
CCOCCCNC(=O)c1cc2c(=O)[nH]c3ccccc3c2n1C	/	/	0	-3	/
COC(=O)c1cccc(NC2=NS(=O)(=O)c3ccccc32)c1	/	/	0	-7	/
Cc1cccc(CCN2C(Nc3ccccc3)=NC[C@@H]2CC(C)C)c1	70*	-2	60*	-25	-16
Cc1c(Cl)c(C(=O)NNC(=S)NCc2ccco2)nn1C	35*	-1	0	2	-1
COc1ccccc1-n1c(SCC(=O)Nc2nnc(C)s2)nc2c(c1=O)SCC2	6	1	1	31*	0
COc1ccccc1NC(=O)CSc1oc(-c2ccc(F)cc2)nc1S(=O)(=O)c1ccc(Br)cc1	/	/	/	7	/
Cc1cc(-c2nc3ncccc3o2)ccc1NC(=O)c1ccc(Cl)cc1	/	/	/	-5	/
COc1ccccc1N1CCN(S(=O)(=O)/C=C/c2ccccc2)CC1	54*	-2	1	-1	14
O=C(Nc1nnc(SCC(=O)N2CCCCC2)s1)c1ccc(F)cc1F	55*	3	0	-3	1
O=C(c1ccc(Cl)cc1)C1CCN(Cc2ccccc2)CC1	81*	-3	-1	-29	-78
CCS(=O)(=O)N1CCN(Cc2c[nH]c3ccccc23)CC1	-35	1	3	-19	-2
COc1ccccc1C(=O)Nc1ccc(N2CCN(Cc3ccccc3)CC2)cc1	-8	0	4	5	-19
Cc1c(C(=O)N2CCCC2)oc2c1-c1nn(CC(=O)NCCCOC(C)C)cc1CC2	35*	?	0	2	-15
CC(=O)Nc1ccc(S(=O)(=O)N2CCN(Cc3ccccc3[N+](=O)[O-])CC2)cc1	-3	2	1	38*	-4
CCn1nnc(NC(=O)c2ccco2)n1	69*	-2	0	13	4
O=C1c2ccccc2CCCC12N=NCC2c1cccc2ccccc12 (centres undefined)	/	?	/	/	119*
O=C(CNCc1ccco1)Nc1ccccc1-n1cccc1	38*	0	0	12	-4
COc1ccc(N2CCN(c3cc(C(=O)Nc4cc(OC)c(OC)c(OC)c4)ncn3)CC2)cc1OC	/	3	/	/	6
Cc1c(CNC2CCCCC2)c(C(=O)O)c(C)n1Cc1ccccc1F	/	/	/	-6	/
Cc1sc(NC(=O)c2cccs2)c(C(=O)OC(C)C)c1C	31*	-6	1	-5	-2
CC(C)(C)OC(=O)N1CCC[C@H]1C(=O)Nc1ccc(Br)cc1	10	2	-1	-3	-12
Cc1ccc(Nc2nc(N)nc(CN3CCN(C)CC3)n2)cc1	18	-1	0	-8	-17
SMILES	D2 antag	D2 ag-1	D2 ag-2	D2 PAM-1	D2 PAM-2
O=c1cc(-c2cccs2)oc2ccc(Cl)cc12	-1	-3	-1	1	-16
CC(C)CCNC(=O)C1CCC(Cn2c(=O)c3sccc3n(CC(=O)NC(C)C)c2=O)CC1 (centres undefined)	/	/	1	23	/
CCOc1ccccc1-n1nnc(-c2nc(-c3ccccc3C)no2)c1C	/	/	1	-5	/
Cc1ccc(NC(=O)CN(C)C(=O)c2cccc(S(=O)(=O)N3CCc4ccccc43)c2)cc1	24	-3	0	-25	-35
COc1ccc(N(CC(=O)Nc2cccnc2)S(=O)(=O)c2ccc(C)cc2)cc1Cl	4	-1	5	/	-20
COCCCn1c(SCC(=O)Nc2ccc(OC)cc2)nc2c(sc3ccccc32)c1=O	/	/	0	-2	/
Cc1cc(C)c(C#N)c(N2CCN(Cc3ccccc3)CC2)n1	74*	0	1	-27	-21
S=c1[nH]nc(Cc2c[nH]c3ccccc23)o1	41*	1	1	1	15
COc1ccc(C)cc1NC(=O)C1CCC(CNS(=O)(=O)c2ccc3c(c2)CCCC(=O)N3)CC1 (centres undefined)	/	/	0	6	/
Nc1nnnn1/N=C/c1cccc(OCc2ccccc2Cl)c1	31*	-4	-2	3	-20
CCOc1ccccc1NC(=O)CSc1nncc2ccccc12	-26	-1	0	35*	-10
CCOC(=O)C1CCCN(Cc2nc(N)nc(Nc3ccccc3OC)n2)C1 (centres undefined)	34*	-4	-1	-10	-6
Cc1ccc(C)c(NC(=S)/C(=C(\[O-])c2ccc(OC(F)F)cc2)[n+]2ccccc2)c1	31*	-4	1	11	-4
CCc1ccc(CNC(=O)CN2C(=O)c3cccnc3Oc3ccc(C)cc32)cc1	/	/	-2	3	/
COc1ccc(Cl)c(N2CCN(CCCNC(=O)Nc3ccc(C)cc3)CC2)c1	36*	3	-1	-23	-24
Cc1ccc(NC(=O)CN(C)C(=O)COc2cc(F)ccc2[N+](=O)[O-])cc1	62*	-5	-1	-19	-33
COc1ccc(C(=O)NNC(=O)CSc2nnc(-c3cccnc3)o2)cc1	3	0	0	42*	2
CCN1CCN(CCCN(Cc2ccco2)C(=S)Nc2ccc(C)c(Cl)c2)CC1	-15	2	2	-6	-19
CCC(Sc1nc2cc3c(cc2c(=O)n1CCCCCC(=O)NCc1ccc2c(c1)OCO2)OCO3)C(=O)NCCCOC (centres undefined)	/	/	0	-4	/
Nc1c(C(=O)N2CCOCC2)sc2nc3c(cc12)CCCC3	-8	1	0	33*	-2
O=C(Nc1cccc(Cl)c1)NC1CC2CCC(C1)N2Cc1cccs1 (centres undefined)	73*	1	0	-17	-4
CCc1ccccc1NC(=S)NC1CC2CCCC(C1)N2Cc1cccs1 (centres undefined)	72*	-1	-1	-23	-19
COC(=O)Nc1ccc(S(=O)(=O)N2CCCC(C(=O)Nc3cccnc3)C2)cc1 (centres undefined)	43*	1	-1	7	-10
O=C(Nc1cccc(-c2nc3ccccc3s2)c1)c1ccc2c(c1)OCO2	-7	0	1	-10	-13
CCOc1ccc(C2C(C(N)=O)=C(C)Nc3nc(-c4ccc(OC)cc4)nn32)cc1 (centres undefined)	/	/	2	18	/
O=[N+]([O-])c1ccc(NC2CCN(Cc3ccccc3)CC2)c([N+](=O)[O-])c1	17	12	0	-7	-4
O=c1[nH]c(S)nc2sc3c(c12)CCCC3	-4	-7	-1	6	1
